The source of these data is PubChem BioAssay (NCATS).

Inconclusive results are not listed. Entries that show only a call come without a potency. The source made the active and inactive calls. The call rests on the fitted dose curve; in most records, active means well fitted inhibition curve with a large enough effect; inconclusive means small, poorly fitted or top-dose-only effect; inactive means no such curve, though single readings can be large or run the other way.
Potency means the concentration at half of the fitted maximal effect.

For the test, the target named is Rap guanine nucleotide exchange factor 4 (Homo sapiens) (UniProt Q8WZA2). Put plainly: Confirmatory qHTS for antagonist of cAMP-regulated guanine nucleotide exchange factor 4 (EPAC2) (AID 1645885). Further: nearly all actives have a fitted effect of over 25% in size. The following applies: EPAC2 Rap1B-BODIPY-GDP exchange fluorescence, biochemical; series mostly up to 12.7 µM.
Rap guanine nucleotide exchange factor 4 (Homo sapiens), sequence (Q8WZA2 whole entry, looked up): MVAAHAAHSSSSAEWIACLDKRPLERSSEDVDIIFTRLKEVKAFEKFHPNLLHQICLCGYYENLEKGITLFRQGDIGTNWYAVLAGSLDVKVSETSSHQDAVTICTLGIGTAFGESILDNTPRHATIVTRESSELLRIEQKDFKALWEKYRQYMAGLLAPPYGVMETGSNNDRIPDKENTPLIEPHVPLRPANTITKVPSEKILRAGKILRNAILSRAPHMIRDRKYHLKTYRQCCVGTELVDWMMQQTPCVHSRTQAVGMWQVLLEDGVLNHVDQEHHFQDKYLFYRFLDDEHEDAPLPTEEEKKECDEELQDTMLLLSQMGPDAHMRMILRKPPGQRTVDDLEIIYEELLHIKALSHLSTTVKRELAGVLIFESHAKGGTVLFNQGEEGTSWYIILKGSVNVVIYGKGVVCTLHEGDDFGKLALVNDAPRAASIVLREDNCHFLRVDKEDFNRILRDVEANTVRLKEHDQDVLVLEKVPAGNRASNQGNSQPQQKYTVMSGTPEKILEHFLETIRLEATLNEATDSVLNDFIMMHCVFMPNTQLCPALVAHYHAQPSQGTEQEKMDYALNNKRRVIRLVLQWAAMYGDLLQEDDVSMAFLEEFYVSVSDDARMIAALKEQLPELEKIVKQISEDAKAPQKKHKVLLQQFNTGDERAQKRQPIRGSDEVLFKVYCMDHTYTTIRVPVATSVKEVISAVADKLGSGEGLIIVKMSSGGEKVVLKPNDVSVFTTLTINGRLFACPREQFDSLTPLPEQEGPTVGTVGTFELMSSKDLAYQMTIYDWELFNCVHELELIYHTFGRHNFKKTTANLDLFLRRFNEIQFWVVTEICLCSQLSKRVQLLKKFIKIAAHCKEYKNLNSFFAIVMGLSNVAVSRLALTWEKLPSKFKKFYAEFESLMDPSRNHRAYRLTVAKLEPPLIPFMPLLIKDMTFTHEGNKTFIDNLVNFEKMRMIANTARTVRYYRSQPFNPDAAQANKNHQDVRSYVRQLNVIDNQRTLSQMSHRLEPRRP
For the molecule `NS(=O)(=O)c1ccc2c(c1)C1C=CCC1C(C1CC=CCC1)N2` (stereo unspecified), the Potency result was “inactive”.

On to `COC(=O)c1ccc2nc(-c3ccc(F)cc3)c(Cc3ccc(C)cc3)n2c1`, for which the Potency result was “inactive”.

Regarding `COc1ccccc1NC(=O)c1ccccc1NS(=O)(=O)c1cccs1`, the Potency entry is “inactive”.

`CCOC(=O)c1cc2c(=O)n3ccccc3nc2n(Cc2ccco2)c1=NC(=O)c1c(F)cccc1Cl`: the Potency result was “inactive”.

`CCCC(=O)OC1CC(C)N(C(=O)c2ccccc2)c2ccc(C)cc21` (stereo unspecified): the Potency was 3.38 µM (active).

With `COc1ccc(OC)c(NC(=O)C2(C)CCN2CCc2ccccc2)c1` (stereo unspecified), the Potency was 42.6 µM (active).

As for `O=C1Cc2ccccc2C(=O)N1CCc1ccccc1`, the Potency result is “inactive”.

For `O=C(CCCn1c(SCC(=O)c2ccc(O)c(O)c2)nc2ccccc2c1=O)NCC1CCCO1` (stereo unspecified), the Potency entry was “inactive”.

`CCc1nc2c(OCc3ccc(C(F)(F)F)cc3)cccn2c1N(C)C(=O)C(C)C`: the Potency result is “inactive”.

For `CCOC(=O)c1ccc2ncc(C(=O)OCC)c(Nc3ccc(C)c(Br)c3)c2c1`, the outcome is “inactive [at 12.7 µM]”.

Take `O=C(Nc1cccc(F)c1)c1ccc(-c2cccnc2)c2ccoc12`: the Potency result is “inactive”.

In the case of `CCc1ccc(/C=C2\SC(=S)N(CCCC(=O)Nc3ccccc3C(=O)O)C2=O)cc1`, the Potency result is “inactive”.

`Cc1cc(/C=C2\SC(=S)NC2=O)c(C)n1-c1cccc(O)c1`: the Potency result was “inactive”.

On to `CC(C)=CCC[C@H](C)C[C@@H]1Cc2[nH][nH]c(=O)c2[C@@H](c2ccc(F)cc2)O1`, for which the Potency entry was “inactive”.

For `CCOc1cc(CNc2ccc(O)cc2)cc(Cl)c1OCc1ccccc1`, the Potency entry is “inactive”.

As for `O=C(COc1ccccc1-c1ccccc1)NCc1ccco1`, the outcome was “inactive [at 12.7 µM]”.
